PubChem BioAssay (NCATS)
Results filed as inconclusive are left out. Values without a mark were called inactive. Calls of active or inactive are those of the source. The call rests on the fitted dose curve; in most records, active means well fitted inhibition curve with a large enough effect; inconclusive means small, poorly fitted or top-dose-only effect; inactive means no such curve, though single readings can be large or run the other way.

Test: Primary qHTS for small molecule stabilizers of the endoplasmic reticulum resident proteome: Secreted ER Calcium Modulated Protein (SERCaMP) assay (AID 1508630)
Settings: SH-SY5Y GLuc-SERCaMP (Gaussia luciferase released on ER calcium loss) secretion, thapsigargin, luminescence; series mostly up to 38.4 µM; activity change, negative = inhibition: at the top concentration
Outline: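 The SH-SY5Y reporter protocol was run at 3 concentrations up to 38.3 uM (primary) or 11 concentrations (follow-up): 16 h compound, 100 nM thapsigargin for 4 h, then extracellular luciferase luminescence.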
On the % scale 0 is the no-effect control and ±100 the full control effect.

Row | Structure (SMILES) | activity change, negative = inhibition | Potency
1 | Cc1cc(OCCOCC[N+](C)(C)Cc2ccccc2)ccc1C(C)(C)CC(C)(C)C | 25.9% | 
2 | CCCCCOc1ccc(C2SC(=O)NC2=O)cc1OCC (stereo not given) | -24.2% | 
3 | CCCCC(CC)COC(=O)c1ccccc1C(=O)O (stereo not given) | 31% [at 76.3 µM] | 
4 | C[C@H]1C[C@@H]2[C@H]([C@@H](O)C[C@@]3(C)[C@H]2CC[C@]3(O)C(=O)CO)[C@@]2(C)C=CC(=O)C=C12 | 20.4% | 
5 | OCc1cccnc1 | -23.5% | 
6 | OCCCc1ccccc1 | -30.9% | 
7 | Cn1cnc2c(NCc3ccccc3)nc(NCCO)nc21 |  | inactive
8 | O=C(O)CCCC[P+](c1ccccc1)(c1ccccc1)c1ccccc1 | -7.64% | 
9 | CC(=O)Oc1ccc(C2(c3ccc(OC(C)=O)cc3)Oc3ccccc3NC2=O)cc1 | 18.4% | 
10 | O=C(Oc1ccccc1)c1ccccc1O | -23.8% | 
